This excerpt belongs to a sample that is enriched for hits.
TTR transcr act = activators of transthyretin transcription | AID 1117267 | activation, % at 16.7 µM | SH-SY5Y TTR promoter Gaussia luciferase, luminescence; 100% = recombinant luciferase protein wells | 92,000 compounds, 1.3% hits;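 active = activation above the mean of all tested compounds plus 3 SD, cut at about 9.5% in these data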;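 also: cells exposed to compounds for one day before reading; 0% = median of all test compound wells on the plate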
TTR inh HuH7 = decreases TTR transcription in HuH7 cells in activator counter-screen | shares compounds with TTR transcr act | inhibition, % at 16.7 µM | HuH7 TTR promoter-Gaussia luciferase reporter, luminescence | 1,100 compounds, 4% hits;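 active = average inhibition above the solvent-only control wells' mean plus 3 SD, cut at about 15% in these data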;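 also: 0% = cells with DMSO only and 100% = cells with inhibitor control FD; inhibitors lower well luminescence so higher value means more inhibition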
TTR act confirm = human TTR transcription activation, confirmation; shares compounds with TTR transcr act; SHSY5Y TTR promoter Gaussia luciferase, luminescence; 100% = purified Lucia enzyme wells, no cells; activation, % at 16.7 µM; 1,100 tested, under 10 active;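 active = mean activation above a set limit taken from the earlier primary screen, cut at about 11% in these data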;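 also: 0% = DMSO-treated cells and 100% = recombinant Lucia luciferase without cells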
* marks the source's active call; other numbers are inactive results; ! = repeats disagree.

SMILES | TTR transcr act | others
CC(=NNC(=O)Cn1ccc(C(F)(F)F)n1)c1ccc(-n2ccnc2)cc1 | 6
O=C1O[C@@H](c2ccccc2)C[C@@H](O)[C@H](O)CCCCc2ccccc21 | 0
CCCC1CCC2(CC1)CCC2OC(=S)Nc1ccc(I)cc1 (configuration not stated) | 0
Clc1ccccc1OCCCCN1CCCCC1 | -1
CCn1cnc2cc(NCc3cccc(OC)c3O)ccc21 | 1
O=C(NCc1ccco1)c1cc(-c2ccccc2)nn1CC1CC(c2cccnc2)=NO1 (configuration not stated) | 10* | TTR inh HuH7=-10;TTR act confirm=0
Cc1cc(NC(=O)CCOc2ccc(F)cc2)no1 | 4
OC(CNCCNc1ncccc1C(F)(F)F)Cn1ccc2ccccc21 (configuration not stated) | -1
CCc1ccccc1NS(=O)(=O)c1c(C(=O)N2CCCCCC2)c(C)n(C)c1C | 1
O=C(/C=C/[C@H]1O[C@@H](n2cnc3c(NC(=O)c4ccccc4)ncnc32)[C@H](O)[C@@H]1O)NC1CCCCC1 | 2
O=C(O)c1cc(-c2ccccc2)nn1CC1CC(c2cccnc2)=NO1 (configuration not stated) | 15* | TTR inh HuH7=-6;TTR act confirm=-1
O=C(OCc1cn(Cc2ccccc2Cl)nn1)N1CCOCC1 | 2
COC(=O)c1c(C)[nH]c(C(=O)OC(C)C(=O)NC2CCCCC2C)c1C (configuration not stated) | 1
CCc1ccc2[nH]c(=O)c(CN(Cc3ccco3)C(=S)NCC3CCCO3)cc2c1 (configuration not stated) | 12* | TTR inh HuH7=-24;TTR act confirm=2
CC(C)(C)CNC(=O)c1cccc2c1C(=O)c1ccc(-c3cc4ccccc4o3)cc1S2(=O)=O | 3
CC1CCC2(CC1)CCC2NCc1ccc(Br)cc1 (configuration not stated) | 2
CCOc1ccc2nc(COC(=O)c3ccncc3)c(C(=O)c3ccccc3)[n+]([O-])c2c1 | 3
CCOC(=O)C1=C[C@@H](CC)N(S(=O)(=O)c2ccc([N+](=O)[O-])cc2)[C@H]1c1ccccc1 | 48* | TTR inh HuH7=-4;TTR act confirm=0
COc1ccc(S(=O)(=O)Nc2ccc(C)cn2)cc1 | 14* | TTR inh HuH7=-12;TTR act confirm=6
Cc1ccccc1NC(=O)[C@@H]1CCCN1S(=O)(=O)c1cccc2cccnc12 | -2
CC(C)N(C(=O)[C@H]1CC(CC(=O)NCC23CC4CC(CC(C4)C2)C3)C(=O)N2CCc3c([nH]c4ccccc34)[C@]12C)C(C)C (some centres not stated) | 1
COC(=O)C[C@H]1C[C@H]2c3cc(NC(=O)Nc4ccc(C(F)(F)F)cc4)ccc3O[C@H]2[C@@H](CO)O1 | -2
CN(C)CCCNC(=O)c1cc(C(=O)Cc2ccccc2)c[nH]1 | 21* | TTR inh HuH7=-11;TTR act confirm=0
COc1ccc(N=Cc2c[nH][nH]c2=O)cc1 | -1
COc1cc2ncnc(NCc3ccccc3)c2cc1OC | -3
SMILES | TTR transcr act | others
O=C(CNC(=O)C12CC3CC(CC(C3)C1)C2)N/N=C\c1ccccn1 | 3
O=c1[nH]n(CCO)c(=O)c2cccnc12 | 1
COP(=O)(O)C[C@@H]1CCc2cc(C)cc([C@H](CC(C)C)NC(=O)OCc3ccccc3)c2O1 | 1
O=C1Nc2ccccc2N=C(c2ccc3c(c2)OCO3)C1N(CCc1ccccc1)C(=O)CSc1ncccn1 (configuration not stated) | -2
CSCc1ccc(C(=O)N2CCC(CCC(=O)N(C)Cc3ccccc3)CC2)o1 | 0
COc1cccc(NC(=O)N(C2CCCCC2)C(C)c2cccs2)c1 (configuration not stated) | 13* | TTR inh HuH7=-11;TTR act confirm=-1
CN1CCN(c2ccc([N+](=O)[O-])cc2C(=O)c2ccccc2)CC1 | -2
COc1ccc2cc(C(C)=O)c(=O)oc2c1 | 0
Cn1nnnc1NCc1cccc(Cl)c1 | 0
CCC[C@H]1[C@@H](NS(=O)(=O)c2ccccc2[N+](=O)[O-])CC[C@@]23CCCN2C(=O)CCC[C@@H]13 | -1
CN(C(=O)c1cccc(NC(=O)Cc2ccc(NC(=O)C3CCN(C(=O)C4CC4)CC3)cc2)c1)C1CCC1 | 1

Bioassay records (PubChem)
